# aSyn rescue – rescues yeast growth from alpha-synuclein toxicity | Potency, µM (highest dose often 46.1 µM), without a hit: top-dose growth rescue (activation), usual class: activators | AID 652106 | 370,000 tested, 0.14% active | Yeast expressing alpha-synuclein, growth rescue, BacTiter-Glo, 24 h; also: % of control where 0% means no effect; nearly all actives have a fitted effect of over 65% in size
#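 Rescue of yeast growth: cells expressing toxic alpha-synuclein, induced in galactose at OD600 0.02, incubated with compound 24 h at 30 C. ATP luminescence quantified growth; inhibitors of toxicity appear as activators.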
# FUS yeast rescue – FUS proteinopathy suppression in yeast | S. cerevisiae FUS-expressing, growth rescue, OD600, 24 h | 390,000 tested, 0.24% active | AID 1347120 | Potency, µM (top dose mostly 76.6 µM), most hits filed as activators;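 also: plate controls were DMSO vehicle for no effect and reference control for full effect; nearly all actives have a fitted effect of over 55% in size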
#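 FUS-expressing yeast, raffinose-pregrown, induced in 2% galactose minimal medium at OD 0.005; compounds in a dilution series, 24hr at 30C. Growth restoration read as absorbance at 600 nm. CP55940 positive control, DMSO negative.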
# BCR signal inh – chronic active BCR signaling inhibition. ABC-DLBCL IkBa-CBG/CBR reporter, luminescence ratio, 4 h. Potency, µM (titrated, usually from 46.1 µM), for inactives: at the top dose activity change, negative = inhibition, most hits filed as inhibitors. 340,000 tested, 0.05% active; active = well fitted inhibition curve with a large enough effect in the signal ratio, with a control signal flat, not every such curve was filed as active; inconclusive = small, poorly fitted or top-dose-only effect, or effect the other way, or a change in a side signal; the % refers to the signal ratio;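 also: plate controls were basal doxycycline-induced cells for no effect and cells given 10 µM MG132 for full effect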
#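 TMD8 ABC-DLBCL cells carrying doxycycline-inducible green luciferase fused to IkappaBalpha plus unfused red luciferase were exposed to compounds (up to 46 uM) for 4 hrs at 37C. Activity came from the overlap-corrected green/red luminescence ratio.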
# TDP43 rescue – inhibitors of TDP-43 toxicity in yeast; Potency, µM (doses to about 46.1 µM), without a hit: at the highest dose growth rescue (activation), hits mostly activators; TDP-43 expressing yeast growth rescue, BacTiter-Glo, 24 h; 410,000 tested, 1.8% active; also: % of control where 0% means no effect; nearly all actives have a fitted effect of over 50% in size
#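 Yeast expressing TDP-43 (pregrown in raffinose, seeded at OD600=0.02 in galactose medium) exposed to compounds 24 hr at 30 deg C. Growth read by BacTiter-Glo luminescence; rescue of toxicity appears as increased signal.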
# uPA surface inh – inhibitors of cell surface uPA generation | 330,000 tested, 0.31% active | cell surface uPA generation assay, qHTS | Potency, µM (doses to about 38.3 µM), inactives show top-dose activity change, negative = inhibition, actives largely listed as inhibitors; active = well fitted inhibition curve with a large enough effect; inconclusive = small, poorly fitted or top-dose-only effect; inactive = no such curve, though single readings can be large or run the other way; tested in mouse RAW 264.7 cells; also: % is scaled to controls: 0 for no effect and ±100 for the full control effect; nearly all actives have a fitted effect of over 55% in size
# Abeta rescue – restores growth of yeast expressing A-beta42 peptide; yeast expressing A-beta42, growth rescue, OD600, 48 h; response scale: 0% DMSO, 100% iron-clioquinol control; Potency, µM (series often up to 46.1 µM), usual class: activators; 410,000 tested, 0.063% active; also: nearly all actives have a fitted effect of over 55% in size
#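 Yeast A-beta toxicity model in growth medium with pinned compounds, 48 h at 30 C; growth read as absorbance at 600 nm. Normalized to FeCl3/clioquinol equimolar mix (positive) and DMSO (negative).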
# The depositor's hits bear a star; i = inactive; u = inconclusive; x = not tested or not shown; [ ] = remark or other dose. Most compounds without a hit are left out; they make up all but 2.3% or so of the library. Unless noted, calls follow the shape of the dose curve; as a rule, active = well fitted curve in the direction sought with a large enough effect; inconclusive = small, poorly fitted or top-dose-only effect, or another doubt; inactive = no such curve, though single readings can be large; an effect the other way counts as inactive or inconclusive. Potency is read from the fitted curve at half-maximal effect.
SMILES,aSyn rescue,FUS yeast rescue,BCR signal inh,TDP43 rescue,uPA surface inh,Abeta rescue
Cc1ccc(NC(=O)Cc2coc3ccc(C(C)C)cc23)c(C)c1,x,u,x,3%,x,i
CCn1c2c(c(=O)n3ncc(C(=O)Nc4ccc(F)cc4Cl)c13)CN(Cc1ccc(OC)cc1)CC2,x,u,x,3%,x,i
Cc1ccc(C(=O)Nc2cccc(N(C)S(C)(=O)=O)c2)cc1S(=O)(=O)Nc1ccccc1,10%,35µM*,u,-24%,8%,i
COc1ccc2nc(C)cc(Sc3nc4ccccc4s3)c2c1,13%,i,u,25µM*,-15%,i
CCOc1ccc(-c2nnc3ccc(SC(C)C)nn23)cc1,-7%,i,-12%,16µM*,0%,i
COc1ccc(S(=O)(=O)NCCc2sc(-c3ccccc3)nc2C)cc1F,5%,i,x,22µM*,x,i
Cc1ccc(C(=O)Nc2ccccn2)cc1S(=O)(=O)N1CCOCC1,-9%,i,10%,-8%,13%,i
Clc1ccccc1-c1ccc(/C=N/n2cnnc2)o1,6%,i,-7%,11µM*,-3%,i
Cc1ccc(Cl)cc1-c1cc(C(=O)NCc2ccco2)[nH]n1,4%,i,x,14µM*,x,i
CCn1c2ccccc2c2cc(NC(=O)c3cc(OC)c(OC)c(OC)c3)ccc21,-3%,x,u,u,-9%,i
C=CCn1c(O)c(N=NC(=S)Nc2cccc(OC)c2)c2ccccc21,22µM*,i,6%,16µM*,-11%,u
CCOC(=O)c1sc(N2C(=O)C(O)=C(C(=O)c3ccco3)C2c2ccco2)nc1C (stereo unspecified),6%,28µM*,u,-15%,-1%,i
CC(C)c1cc(-c2nc(-c3ccc(Br)cc3)no2)n[nH]1,x,i,x,u,x,i
COc1ccc(NC(C)=O)cc1S(=O)(=O)Nc1ccc(S(=O)(=O)N2CCCCC2)cc1,-5%,i,2%,-1%,4%,i
Cc1ccc(Cl)cc1NC(=O)C(C)n1nnc2sc3c(c2c1=O)CCCC3 (stereo unspecified),x,i,x,18%,x,i
COc1ccc(/C(O)=C2/C(=O)C(=O)N(c3ccccn3)C2c2ccc(OC)cc2)cc1 (stereo unspecified),2%,i,u,-19%,-2%,i
O=C(c1ccccc1)N1c2ncnn2C2(CCCCC2)[C@@H]2CCCC[C@@H]21,x,i,x,35µM*,x,i
O=C(CCl)N1CCN(S(=O)(=O)c2ccc3c(c2)CCC3)CC1,0%,i,u,u,1µM*,i
COc1ccc(-c2ccc(C(=O)NC3CCCCC3)c3occc23)c(C)c1,0%,i,x,13µM*,x,i
CN(C)c1ccc(C(CNC(=O)c2ccccc2)c2c[nH]c3ccccc23)cc1 (stereo unspecified),-1%,11µM*,u,3%,2%,i
COc1ccc(Oc2cnn(-c3ccccc3)c(=O)c2Br)cc1,1%,i,-10%,13µM*,1%,i
COc1ccc(NC(=O)C(c2ccnc3ccccc23)n2c(=O)c(-c3ccccc3)nc3ccccc32)cc1 (stereo unspecified),1%,u,x,22%,x,i
COc1cccc(CNC(=O)CCCCCn2c(=O)[nH]c3cc(OC)c(OC)cc3c2=O)c1,x,i,x,-2%,x,i
COc1ccc(S(=O)(=O)N(C)C[C@H]2Oc3ccc(NS(=O)(=O)c4ccc(F)cc4)cc3C(=O)N([C@H](C)CO)C[C@@H]2C)cc1,2%,32µM*,u,28%,u,i
Cc1onc(-c2c(F)cccc2Cl)c1C(=O)Nc1nnc(C2CC2)s1,10%,i,u,0%,1%,i
SMILES,aSyn rescue,FUS yeast rescue,BCR signal inh,TDP43 rescue,uPA surface inh,Abeta rescue
COC(=O)c1ccc(Cn2nc([N+](=O)[O-])c(Br)c2C)cc1,u,i,-22%,14µM*,1%,u
COc1ccc(NC(=O)COc2ccccc2)cc1Cl,-8%,i,u,11µM*,3%,i
O=S(=O)(NCCSc1ccc(Cl)cc1)c1ccc(F)cc1,23%,i,u,14µM*,4%,i
Cc1cccc(NC(=O)c2ccc(N3C(=O)C4C5C=CC(C6CC56)C4C3=O)cc2)c1 (stereo unspecified),-2%,i,u,15%,-13%,i
COc1ccccc1CNC(=O)c1cccc2c1C(=O)N(Cc1cccnc1)C2,1%,i,1%,2%,7%,i
OCCCNc1ncnc2c1ncn2[C@H]1CN(Cc2ccc(-c3ccccc3)cc2)C[C@@H](CO)O1,3%,i,x,10%,x,i
COc1cccc(-c2nc(NCc3cccnc3)c3ccccc3n2)c1O,2%,i,5%,4%,3%,i
Cc1ccc(C)c(NC(=S)NCCSc2ccc(Cl)cc2)c1,-5%,x,u,21%,-5%,i
c1ccc(CSc2nnc(-c3ccncc3)o2)cc1,0%,i,3%,u,x,i
CCOc1cc(C=NN=C2c3ccccc3-c3ccccc32)ccc1O,22%,x,x,14µM*,7%,i
C(=C\c1ccnc2ccccc12)/c1cc2c3c(c1)CCCN3CCC2,4%,x,x,x,x,x
OCc1cn(-c2ccccc2)nc1-c1cccnc1,0%,i,9%,8%,0%,i
Cc1ccc(CNC(=O)c2sc3nc4n(c(=O)c3c2C)CCCC4)cc1,x,i,x,13µM*,x,i
COCCCN=C1NN=C(c2cc(C)n(-c3ccccc3)c2C)CS1,-2%,u,1%,-4%,-2%,i
CCOC(=O)c1c(-c2ccccc2)oc2ccc(O)cc12,4%,i,10%,u,5%,i
Cc1cc(C)nc(N2CCC(C(=O)N3CCN(c4cc(Cl)ccc4C)CC3)CC2)n1,-1%,i,-7%,16%,x,i
COc1cc(C(=S)N2CCC(C)CC2)ccc1O,-3%,i,u,u,3%,i
Cc1cc2c(c(C)nn2-c2ccccc2)c(=O)o1,12%,i,-5%,17%,-5%,i
O=C(Nc1ccc(Br)cn1)c1ccc2ccccc2c1,-6%,i,u,8%,u,i
Cc1cccn2c(=O)c(/C=C(\C#N)C(=O)NC3CCS(=O)(=O)C3)c(Oc3ccc(F)cc3)nc12 (stereo unspecified),-3%,i,-16%,-12%,-8%,i
COC(=O)C1=C(C)NC(C)=C([N+](=O)[O-])[C@H]1c1ccccc1C(F)(F)F,1%,x,x,x,x,x
Oc1ccc(C[C@H]2CNC(=S)N2CC2CCCN2C[C@H](Cc2ccc(O)cc2)N2C[C@H](Cc3ccc(O)cc3)N(CC3CCCCC3)C2=S)cc1 (stereo partly specified),-41%,u,x,11µM*,-25%,i
Cc1ccc(N)c([N+](=O)[O-])c1,0%,i,1%,15%,5%,i

# From PubChem BioAssay
